In PubChem BioAssay (NCATS):
Records with an inconclusive call do not appear. Calls of active or inactive are those of the source. Unless noted, calls come from the whole dose curve; as a rule, active = well fitted curve in the direction sought with a large enough effect; inconclusive = small, poorly fitted or top-dose-only effect, or another doubt; inactive = no such curve, though single readings can be large; an effect the other way counts as inactive or inconclusive.

What was measured:
[1] = biological target: Estrogen receptor (Homo sapiens) (UniProt P03372); assay: qHTS assay for small molecule antagonists of estrogen receptor alpha signaling (AID 588513; active = well fitted curve in the direction sought with a large enough effect in the signal ratio, with a control signal flat, not every such curve was filed as active; the % refers to the signal ratio; note: % is set by controls: 0 for no effect and ±100 for the full control effect); conditions: ER-alpha-UAS-bla HEK293, beta-lactamase ratio, antagonist mode; series mostly up to 76.9 µM
Summary of the method: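 ER-alpha-UAS-bla GripTite HEK 293 cells in 2% charcoal/dextran-treated FBS medium; compounds titrated (1:2, duplicate), then stimulated with 0.5 nM 17-beta-estradiol for 18 h at 37C. CCF4 beta-lactamase fluorescence; Hill-fit IC50 and efficacy.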

[2] = biological target: Estrogen receptor (Homo sapiens) (UniProt P03372); assay: qHTS assay for small molecule agonists of estrogen receptor alpha signaling (AID 588514; calls by dose curve;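 note: 0% = vehicle only and 100% = reference agonist; nearly all actives have a fitted effect of over 70% in size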); conditions: ER-alpha-UAS-bla HEK293, beta-lactamase ratio, 18 h; series mostly up to 76.8 µM
Summary of the method: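 EC50 and efficacy came from Hill fits of beta-lactamase reporter signal (CCF4 dye, 2 h at room temperature) scaled between DMSO and 20 nM 17-beta-estradiol. Agonist mode: HEK293 ER-alpha-UAS-bla cells in charcoal/dextran-stripped serum medium, 18 h compound exposure at 37 C.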

[3] = biological target: Glucocorticoid receptor (Homo sapiens) (UniProt P04150); assay: qHTS assay for small molecule agonists of glucocorticoid receptor signaling (AID 588532; active = well fitted curve in the direction sought with a large enough effect in the signal ratio, with a control signal flat; the % refers to the signal ratio;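 note: 100% = dexamethasone at 0.1 µM and 0% = DMSO only wells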); conditions: HeLa MMTV-bla, beta-lactamase ratio, agonist, 18 h; stronger effect = higher value; percent of dexamethasone control, DMSO zero
Summary of the method: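 Agonist-mode qHTS: GRE-driven beta-lactamase in HeLa cells exposed 18 h to titrated compounds (up to 92 uM), then CCF4 ratio read after 2 h at RT; Hill-fitted EC50, efficacy relative to 0.1 uM dexamethasone.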

[4] = biological target: Peroxisome proliferator-activated receptor gamma (Homo sapiens) (UniProt P37231); assay: qHTS assay for small molecule agonists of peroxisome proliferator-activated receptor gamma signaling (AID 588536; active = well fitted curve in the direction sought with a large enough effect in the signal ratio, with a control signal flat, not every such curve was filed as active; the % refers to the signal ratio;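 note: 0% = DMSO basal wells and 100% = rosiglitazone at 2 µM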); conditions: HEK293 PPARg-UAS-bla, beta-lactamase ratio, 16 h, percent of rosiglitazone response, DMSO as zero; series mostly up to 76.7 µM
Summary of the method: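 Compound treatment: 16 h, 37 C, HEK293 GeneBLAzer cells. Detection: CCF4, 2 h RT. Values: Hill-fit EC50, efficacy as % of 2 uM rosiglitazone.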

[5] = biological target: Vitamin D3 receptor (Homo sapiens) (UniProt P11473); assay: qHTS assay for small molecule antagonists of vitamin D receptor signaling (AID 588541; calls by dose curve;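 note: receptor activated by calcitriol during compound treatment; % is set by controls: 0 for no effect and ±100 for the full control effect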); conditions: HEK293T VDR-UAS-bla, beta-lactamase ratio, antagonist mode; series mostly up to 76.7 µM
Summary of the method: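 Antagonist-mode beta-lactamase reporter assay: HEK293T VDR-UAS-bla cells were exposed to titrated compound alongside 1-alpha,25-dihydroxyvitamin D3 at 3 nM final for 16 h. Values were normalized to the 50 nM agonist control and DMSO basal, with IC50 and efficacy from Hill equation fits.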

[6] = qHTS assay for small molecule agonists of retinoid X receptor alpha signaling (AID 588544; calls by dose curve;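 for activation: 0% = DMSO basal wells and 100% = reference agonist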); conditions: HEK293T RXRa-UAS-bla, beta-lactamase reporter, 18 h; 530 nm emission
[7] = biological target: Retinoic acid receptor RXR-alpha (Homo sapiens) (UniProt P19793); assay: as above; conditions: HEK293T RXRa-UAS-bla, beta-lactamase reporter, 18 h; series mostly up to 76.7 µM
[8] = biological target: Thyroid hormone receptor beta (Homo sapiens) (UniProt P10828); assay: qHTS assay for small molecule agonists of thyroid hormone receptor beta signaling (AID 588545; calls by dose curve); conditions: TR-UAS-bla GripTite HEK 293, beta-lactamase ratio, agonist mode, 18 h; series mostly up to 76.7 µM
Summary of the method: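 Agonist activity was read as beta-lactamase CCF4 fluorescence (405 ex, 460/530 em), scaled between DMSO (0%) and 10 nM T3 (100%), then Hill-fitted for EC50 and efficacy. HEK 293 TR-UAS-bla cells in 2% charcoal/dextran FBS medium were exposed 18 h at 37 C.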

[9] = qHTS assay for small molecule antagonists of retinoid X receptor alpha signaling (AID 588546; active = well fitted inhibition curve with a large enough effect in the signal ratio, with a control signal flat, not every such curve was filed as active; the % refers to the signal ratio;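 note: cells stimulated with 9-cis-retinoic acid as agonist; % is set by controls: 0 for no effect and ±100 for the full control effect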); conditions: HEK293T RXRa-UAS-bla, beta-lactamase ratio, antagonist mode; measured here: W530 green channel, cytotoxicity proxy
Summary of the method: (§1)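 Beta-lactamase reporter inhibition, read as CCF4 fluorescence ratio (ex 405, em 460/530 nm) after 2 h at RT. HEK293T UAS-bla cells, 2500/well, were stimulated with 9-cis-RA at 500 or 100 nM final alongside test compound for 18 h at 37 C.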

[10] = biological target: Retinoic acid receptor RXR-alpha (Homo sapiens) (UniProt P19793); assay: as above; conditions: HEK293T RXRa-UAS-bla, beta-lactamase ratio, antagonist mode
Summary of the method: as §1

[11] = biological target: Thyroid hormone receptor beta (Homo sapiens) (UniProt P10828); assay: qHTS assay for small molecule antagonists of thyroid hormone receptor beta signaling (AID 588547; active = well fitted inhibition curve with a large enough effect in the signal ratio, with a control signal flat, not every such curve was filed as active; the % refers to the signal ratio;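 note: cells stimulated with 0.4 nM T3 agonist during compound exposure; % is set by controls: 0 for no effect and ±100 for the full control effect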); conditions: TR-UAS-bla HEK293, beta-lactamase ratio, antagonist mode, 18 h
Summary of the method: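 Inhibition of T3-driven (0.4nM final) beta-lactamase reporter activity was measured over 0.59 nM to 92 uM compound after 18 h at 37 C. The cells were GripTite HEK293 TR-UAS-bla in charcoal/dextran-stripped serum, with CCF4 ratio read-out and IC50 from Hill fits.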

[12] = qHTS assay for small molecule activators of the nuclear factor-kappa B (NF-kB) signaling pathway (AID 651749; active = well fitted activation curve with a large enough effect in the signal ratio; the % refers to the signal ratio; note: % of control where 0% means no effect); conditions: NF-kB-bla ME-180 cells, beta-lactamase FRET ratio, 16 h; activation: stronger effect = higher value
Summary of the method: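 Activation measured after 16 hr compound treatment at 37C, 5% CO2, of 2,000 ME-180 cells/well stably expressing an NF-kB response element–driven beta-lactamase reporter, via FRET-disruption fluorescence.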

[13] = qHTS assay for environmental chemicals that activate the Aryl hydrocarbon Receptor (AhR) signaling pathway (AID 651777); conditions: 1A2-DRE human hepatoma cells, luciferase, 24 h; activation: stronger effect = higher value; note: % of control where 0% means no effect; nearly all actives have a fitted effect of over 15% in size
Summary of the method: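 Measured luciferase activity, read 30 min after One-Glo addition at room temperature, from human hepatoma cells bearing a dioxin response element–CYP1A2 promoter reporter and exposed to compound for 24 hr at 37 C.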

[14] = biological target: Peroxisome proliferator-activated receptor alpha (Homo sapiens) (UniProt Q07869); assay: qHTS assay for small molecule agonists of the peroxisome proliferator-activated receptor alpha (PPARalpha) signaling pathway (AID 651778); conditions: PathHunter PPARalpha complementation, chemiluminescence, 6 h; max response: stronger effect = higher value; note: % of control where 0% means no effect
Summary of the method: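 Chemiluminescence from complemented enzyme reported PPARalpha activation in cells after 6 hr of compound treatment at 37 C. The detection reagent was incubated for 60 min at room temperature, and compounds were scored as agonists.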

[15] = qHTS assay for small molecule agonists of the antioxidant response element (ARE) signaling pathway measured by Nrf2-dependant transcriptional activity - cell viability counter screen (AID 720653; active = well fitted curve in the direction sought with a large enough effect in the repeat runs; an effect the other way counts as inactive or inconclusive; note: % is set by controls: 0 for no effect and ±100 for the full control effect); conditions: ARE-bla HepG2 viability, CellTiter-Glo ATP luminescence, 16 h; max response: stronger effect = lower value
Summary of the method: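 Cytotoxicity counter screen: intracellular ATP quantified by CellTiter-Glo luminescence in the same ARE-bla HepG2 plates, after 16 h compound exposure and a 2 h beta-lactamase substrate step.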

[16] = qHTS assay for cell viability of HEK293 cells (AID 743288); conditions: ATP luminescence (CellTiter-Glo), 18 h; max response: stronger effect = lower value; note: % is set by controls: 0 for no effect and ±100 for the full control effect; nearly all actives have a fitted effect of over 50% in size
Summary of the method: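 Steps: plate 2,000 parental HEK293 cells per well; incubate ≥5 h, 37 C; add compounds in DMSO; incubate 18 h, 37 C; add CellTiter-Glo; wait 30 min at room temperature; read luminescence.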

[17] = qHTS assay for cell viability of the p53RE-bla HCT-116 cell line (AID 743292); conditions: p53RE-bla HCT-116 viability, ATP luminescence, 16 h; series mostly up to 95 µM; note: % is set by controls: 0 for no effect and ±100 for the full control effect; nearly all actives have a fitted effect of over 55% in size
Summary of the method: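 Intracellular ATP of p53RE-bla HCT-116 cells measured by luciferase luminescence following 16 h compound incubation at 37 C; DMSO-only wells served as vehicle controls.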

[18] = biological target: Nuclear receptor subfamily 1 group I member 2 (Rattus norvegicus) (UniProt Q9R1A7); assay: qHTS assay for small molecule activators of the rat pregnane X receptor (rPXR) signaling pathway (AID 651751; call rule not given here; note: 0% is about no effect); conditions: rPXR reporter cells, luciferase (One-Glo), 24 h
[19] = qHTS assay for small molecule activators of the human pregnane X receptor (PXR) signaling pathway (AID 720659; call rule not given here; note: 0% is about no effect); conditions: DPX-2 HepG2 CYP3A4-luciferase, 24 h; series mostly up to 92.3 µM
[20] = qHTS assay for small molecule antagonists of peroxisome proliferator-activated receptor delta signaling (AID 588535); conditions: HEK293T PPARd-UAS-bla, beta-lactamase FRET ratio, 18 h; 460 nm channel;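 note: cells co-treated with a PPAR-delta agonist as stimulator during compound exposure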
Summary of the method: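 Titrations were run on PPAR-delta-UAS-bla HEK293T cells in charcoal/dextran-stripped serum, incubated 18 h at 37 C. CCF4 fluorescence (460/530 nm) after 2 h RT; Hill equation yields IC50 and maximal response.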

Estrogen receptor (Homo sapiens), sequence (P03372 whole entry, looked up): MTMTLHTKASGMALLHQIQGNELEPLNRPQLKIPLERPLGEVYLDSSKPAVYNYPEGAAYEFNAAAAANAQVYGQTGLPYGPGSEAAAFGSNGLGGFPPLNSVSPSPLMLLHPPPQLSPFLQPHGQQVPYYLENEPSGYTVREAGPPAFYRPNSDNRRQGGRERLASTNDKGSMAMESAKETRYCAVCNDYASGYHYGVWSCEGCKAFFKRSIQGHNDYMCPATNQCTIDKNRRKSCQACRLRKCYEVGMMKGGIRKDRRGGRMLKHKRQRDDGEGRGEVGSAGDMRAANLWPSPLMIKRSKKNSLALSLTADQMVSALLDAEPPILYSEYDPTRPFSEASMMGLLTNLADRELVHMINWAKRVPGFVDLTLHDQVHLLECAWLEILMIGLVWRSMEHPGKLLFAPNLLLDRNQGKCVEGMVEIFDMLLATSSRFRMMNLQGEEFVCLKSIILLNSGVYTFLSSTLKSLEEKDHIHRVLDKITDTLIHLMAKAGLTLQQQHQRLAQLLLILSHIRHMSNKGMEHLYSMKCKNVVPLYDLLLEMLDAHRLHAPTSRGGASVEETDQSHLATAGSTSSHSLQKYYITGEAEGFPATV
Peroxisome proliferator-activated receptor gamma (Homo sapiens), sequence (P37231 whole entry, looked up): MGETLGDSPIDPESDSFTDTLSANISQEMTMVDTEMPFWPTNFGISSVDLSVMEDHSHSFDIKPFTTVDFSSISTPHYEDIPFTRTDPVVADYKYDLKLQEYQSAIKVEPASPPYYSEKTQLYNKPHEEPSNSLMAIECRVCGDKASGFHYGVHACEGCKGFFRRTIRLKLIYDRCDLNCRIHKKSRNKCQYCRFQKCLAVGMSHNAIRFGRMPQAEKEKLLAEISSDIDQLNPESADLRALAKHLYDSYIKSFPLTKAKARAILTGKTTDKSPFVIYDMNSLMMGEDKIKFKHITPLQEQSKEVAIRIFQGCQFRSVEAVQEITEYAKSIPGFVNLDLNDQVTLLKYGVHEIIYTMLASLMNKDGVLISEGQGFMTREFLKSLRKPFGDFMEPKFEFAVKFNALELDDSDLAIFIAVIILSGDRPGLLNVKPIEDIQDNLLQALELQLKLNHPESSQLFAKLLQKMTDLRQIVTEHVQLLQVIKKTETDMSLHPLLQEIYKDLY
Thyroid hormone receptor beta (Homo sapiens), sequence (P10828 whole entry, looked up): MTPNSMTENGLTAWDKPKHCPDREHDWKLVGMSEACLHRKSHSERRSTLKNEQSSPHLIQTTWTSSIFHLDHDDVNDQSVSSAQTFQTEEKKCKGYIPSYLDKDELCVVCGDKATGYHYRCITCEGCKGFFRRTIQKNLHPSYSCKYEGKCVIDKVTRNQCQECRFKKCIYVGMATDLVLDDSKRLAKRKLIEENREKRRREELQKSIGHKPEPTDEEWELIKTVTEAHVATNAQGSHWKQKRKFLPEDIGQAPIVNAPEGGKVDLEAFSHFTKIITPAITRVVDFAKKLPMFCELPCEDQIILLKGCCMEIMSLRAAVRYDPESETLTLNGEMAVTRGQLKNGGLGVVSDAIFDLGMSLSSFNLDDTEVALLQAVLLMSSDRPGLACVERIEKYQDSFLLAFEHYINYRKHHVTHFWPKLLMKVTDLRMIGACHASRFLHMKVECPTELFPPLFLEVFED
Retinoic acid receptor RXR-alpha (Homo sapiens), sequence (P19793 whole entry, looked up): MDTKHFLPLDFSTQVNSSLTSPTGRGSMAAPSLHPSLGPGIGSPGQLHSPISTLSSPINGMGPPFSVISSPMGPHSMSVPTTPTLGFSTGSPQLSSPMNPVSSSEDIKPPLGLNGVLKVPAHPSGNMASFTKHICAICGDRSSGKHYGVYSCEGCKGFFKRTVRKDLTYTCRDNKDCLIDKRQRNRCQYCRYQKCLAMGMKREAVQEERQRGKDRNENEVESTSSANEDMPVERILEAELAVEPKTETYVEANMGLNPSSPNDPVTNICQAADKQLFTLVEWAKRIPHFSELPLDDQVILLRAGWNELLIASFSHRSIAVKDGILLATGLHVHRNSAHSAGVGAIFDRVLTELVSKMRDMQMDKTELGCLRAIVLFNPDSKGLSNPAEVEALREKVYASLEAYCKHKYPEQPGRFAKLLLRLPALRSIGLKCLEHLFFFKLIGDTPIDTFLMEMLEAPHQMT
Vitamin D3 receptor (Homo sapiens), sequence (P11473 whole entry, looked up): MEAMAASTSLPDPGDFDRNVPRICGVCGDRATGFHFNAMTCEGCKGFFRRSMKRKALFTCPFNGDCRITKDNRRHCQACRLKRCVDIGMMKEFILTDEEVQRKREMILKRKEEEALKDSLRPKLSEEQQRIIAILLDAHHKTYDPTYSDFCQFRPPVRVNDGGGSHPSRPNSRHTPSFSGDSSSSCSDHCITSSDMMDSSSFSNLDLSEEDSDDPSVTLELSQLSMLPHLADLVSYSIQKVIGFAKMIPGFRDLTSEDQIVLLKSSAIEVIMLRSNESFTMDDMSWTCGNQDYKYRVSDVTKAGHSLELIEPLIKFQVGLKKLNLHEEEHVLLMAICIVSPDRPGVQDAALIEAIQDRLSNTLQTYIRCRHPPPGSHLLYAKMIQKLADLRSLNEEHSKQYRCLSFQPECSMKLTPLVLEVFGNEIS
Peroxisome proliferator-activated receptor alpha (Homo sapiens), sequence (Q07869 whole entry, looked up): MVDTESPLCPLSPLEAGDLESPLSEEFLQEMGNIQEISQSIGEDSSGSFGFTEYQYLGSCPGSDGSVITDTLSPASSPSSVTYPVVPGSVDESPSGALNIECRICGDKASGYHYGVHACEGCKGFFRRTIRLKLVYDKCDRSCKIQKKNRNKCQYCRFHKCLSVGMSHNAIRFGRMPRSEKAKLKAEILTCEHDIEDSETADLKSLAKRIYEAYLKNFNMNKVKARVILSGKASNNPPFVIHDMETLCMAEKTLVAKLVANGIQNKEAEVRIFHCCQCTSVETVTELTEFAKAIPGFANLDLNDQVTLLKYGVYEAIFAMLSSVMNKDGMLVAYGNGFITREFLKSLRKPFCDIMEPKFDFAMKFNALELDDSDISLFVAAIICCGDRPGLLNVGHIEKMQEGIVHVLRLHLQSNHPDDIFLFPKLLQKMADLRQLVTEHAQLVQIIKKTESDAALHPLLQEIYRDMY
Nuclear receptor subfamily 1 group I member 2 (Rattus norvegicus), sequence (Q9R1A7 whole entry, looked up): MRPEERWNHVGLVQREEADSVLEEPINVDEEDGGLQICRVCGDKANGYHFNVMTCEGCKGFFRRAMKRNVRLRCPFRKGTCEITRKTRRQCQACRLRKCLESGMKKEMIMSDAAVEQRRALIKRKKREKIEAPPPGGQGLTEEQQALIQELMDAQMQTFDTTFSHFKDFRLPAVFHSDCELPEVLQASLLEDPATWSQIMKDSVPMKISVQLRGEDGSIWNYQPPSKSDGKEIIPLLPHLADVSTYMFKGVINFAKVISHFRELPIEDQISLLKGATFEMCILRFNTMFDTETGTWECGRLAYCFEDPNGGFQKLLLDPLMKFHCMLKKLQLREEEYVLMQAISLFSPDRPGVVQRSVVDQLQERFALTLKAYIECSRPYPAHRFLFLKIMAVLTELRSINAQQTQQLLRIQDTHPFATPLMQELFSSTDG
Glucocorticoid receptor (Homo sapiens), sequence (P04150 whole entry, looked up): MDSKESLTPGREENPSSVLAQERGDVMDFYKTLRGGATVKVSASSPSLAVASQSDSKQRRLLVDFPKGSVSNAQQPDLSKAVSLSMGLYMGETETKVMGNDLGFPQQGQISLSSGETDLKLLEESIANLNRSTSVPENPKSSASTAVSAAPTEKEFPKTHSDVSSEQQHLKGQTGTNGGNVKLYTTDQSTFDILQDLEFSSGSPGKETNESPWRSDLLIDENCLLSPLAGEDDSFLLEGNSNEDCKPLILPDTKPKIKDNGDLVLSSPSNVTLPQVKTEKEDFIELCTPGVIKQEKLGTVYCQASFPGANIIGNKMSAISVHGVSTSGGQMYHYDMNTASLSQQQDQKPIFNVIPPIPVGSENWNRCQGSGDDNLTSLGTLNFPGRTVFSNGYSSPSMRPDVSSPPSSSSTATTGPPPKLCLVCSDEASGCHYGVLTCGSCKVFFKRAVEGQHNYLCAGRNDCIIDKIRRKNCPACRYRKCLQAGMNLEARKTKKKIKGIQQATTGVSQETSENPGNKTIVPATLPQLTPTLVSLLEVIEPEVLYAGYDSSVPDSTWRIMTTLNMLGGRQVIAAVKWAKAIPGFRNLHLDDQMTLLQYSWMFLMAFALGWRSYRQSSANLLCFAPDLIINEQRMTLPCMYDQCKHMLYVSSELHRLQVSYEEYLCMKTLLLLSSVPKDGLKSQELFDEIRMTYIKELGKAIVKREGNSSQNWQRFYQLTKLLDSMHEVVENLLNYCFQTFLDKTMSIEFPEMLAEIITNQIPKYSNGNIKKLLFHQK

c1cc(-c2ccncc2)ccn1
17.1%: max response [9]
inactive: Potency [1] | Potency [2] | activation [3] -9.26% | outcome [4] | Potency [5] | Potency [7] | Potency [8] | max response [10] -37.6% | activity change % (negative = inhibition) [11] -17.5% | activation [12] -1.45% | activation [13] 0.354% | max response [14] 0.638% | max response [15] -5.96% | max response [16] -10.3% | Potency [17] | max response [18] -2.25% | outcome [19]
22%: max response [6]

O=C(OCC1CCC2OC2C1)C1CCC2OC2C1 (configuration not stated)
1.3%: max response [9]
-2.67%: max response [20]
inactive: Potency [1] | Potency [2] | activation [3] -15% | outcome [4] | Potency [5] | Potency [7] | Potency [8] | activity change % (negative = inhibition) [11] 1.74% | activation [12] 1.33% | activation [13] 1.05% | max response [14] 0.673% | max response [15] -4.32% | max response [16] -11.2% | Potency [17] | max response [18] 1.7% | outcome [19]
-10.9%: max response [6]

CCCCCCCC(=O)OC
-15%: max response [9]
14.7%: max response [6]
18.8%: max response [20]
inactive: Potency [1] | Potency [2] | outcome [4] | Potency [5] | Potency [7] | Potency [8] | max response [10] -8.88% | activity change % (negative = inhibition) [11] 13.2% | activation [12] -1.19% | activation [13] -2.72% | max response [14] -3.16% | max response [15] 0.0694% | max response [16] -6.4% | max response [18] 2.14% | outcome [19]

COC(=O)c1ccccc1C(=O)O
47.6%: max response [20]
-12.1%: max response [6]
inactive: Potency [1] | Potency [2] | activation [3] -3.15% | outcome [4] | Potency [5] | Potency [7] | Potency [8] | max response [10] -10.2% | activity change % (negative = inhibition) [11] -12.2% | activation [12] -0.0496% | activation [13] 0.0502% | max response [14] -0.96% | max response [15] -2.33% | max response [16] -13.6% | Potency [17] | max response [18] 2.64% | outcome [19]
-4.92%: max response [9]

OCCOCCOCCOCCO
-7.24%: max response [9]
inactive: Potency [1] | Potency [2] | activation [3] -2.94% | Potency [5] | Potency [7] | Potency [8] | activation [12] -0.834% | activation [13] 2.06% | max response [14] -1.11% | max response [16] -2.22% | Potency [17]
-5.22%: max response [20]
4.51%: max response [6]

c1ccc(-c2ccc(-c3ccccc3)cc2)cc1
inactive: Potency [1] | Potency [2] | activation [3] -0.857% | outcome [4] | Potency [5] | Potency [8] | max response [10] 1.88% | activity change % (negative = inhibition) [11] 2.31% | activation [12] 0.439% | activation [13] 6.5% | max response [14] -0.186% | max response [15] -5.82% | max response [16] -2.69% | Potency [17] | outcome [19]
-0.983%: max response [20]
-5.51%: max response [9]
